CHO-K1 Ca antag: counter-screen for M1 antagonists: effect in parental CHO-K1 cells. inhibition, % at 3 µM. AID 602250. ATP-induced calcium, Fluo-8 fluorescence. 0.6% of 360,000 active;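 active = inhibition above a per-plate cutoff, the plate's mean sample inhibition plus 3 SD, cut at about 24% in these data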
M1 PAM parental: nonselective calcium activators in parental CHO-K1 cells, primary screen, counter-screen for M1 PAM project, cell-based, Fluo-8 calcium fluorescence, full deck, 1536-well; ATP EC20; 0% at ATP EC20, 100% at ATP max; activation, % at 3 µM; 0.02% of 360,000 active; AID 602247, 2012;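 active = activation above the run cutoff, the mean activation of all test compounds plus 3 SD, cut at about 40% in these data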;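 note: peak over basal fluorescence ratio in a 140 s read after ATP addition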
CHRM1 antagonist: human M1 muscarinic receptor antagonists, primary screen, CHO-K1 cells, Fluo-8 calcium fluorescence, 1536-well. Muscarinic acetylcholine receptor M1 (Homo sapiens), P11229. CHO-K1 hM1, ACh EC80 antagonist. inhibition, % at 3 µM. 1.3% of 360,000 active. AID 588852, 2011;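 active = percent inhibition above its own plate's cutoff, namely the mean of that plate's compound wells plus 3 SD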;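 note: peak over basal fluorescence ratio during 140 s after agonist addition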
Target sequence (P11229 whole entry, looked up): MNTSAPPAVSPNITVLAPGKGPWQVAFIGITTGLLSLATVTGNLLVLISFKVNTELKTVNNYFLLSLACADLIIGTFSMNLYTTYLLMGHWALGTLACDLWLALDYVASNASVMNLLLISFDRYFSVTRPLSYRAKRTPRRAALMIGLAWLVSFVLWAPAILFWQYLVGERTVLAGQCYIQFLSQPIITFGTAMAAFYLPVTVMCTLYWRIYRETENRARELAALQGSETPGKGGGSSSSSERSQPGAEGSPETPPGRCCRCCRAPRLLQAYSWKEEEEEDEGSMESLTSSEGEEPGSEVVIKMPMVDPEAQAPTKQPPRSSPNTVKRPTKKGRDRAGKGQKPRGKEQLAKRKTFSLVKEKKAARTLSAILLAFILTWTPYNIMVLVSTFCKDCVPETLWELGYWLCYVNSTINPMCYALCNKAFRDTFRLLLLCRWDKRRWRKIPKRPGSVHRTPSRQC
M1 ag: human M1 muscarinic receptor agonists, primary screen, Fluo-8 calcium fluorescence, CHO-K1 cells, HTS; Muscarinic acetylcholine receptor M1 (Homo sapiens), P11229; CHO-K1 hM1, agonist mode; 0% DMSO, 100% acetylcholine EC100; activation, % at 3 µM; 0.33% of 360,000 active; AID 588814, 2011;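 active = activation above the run's mean compound activation plus 3 SD, cut at about 16% in these data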;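 note: peak over basal fluorescence ratio within a 140 s kinetic read after compound addition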
CHO-K1 Ca ag: counter-screen for M1 agonists: effect in parental CHO-K1 cells. Fluo-8 calcium fluorescence; scaled to maximal ATP response, vehicle zero. activation, % at 3 µM. 0.48% of 360,000 active. AID 602248, 2012; in the data active = activation above about 15%;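 note: untransfected CHO-K1 host cells lacking M1 receptor as counterscreen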
M1 PAM: human M1 muscarinic receptor positive allosteric modulators, primary screen, CHO-K1 cells, Fluo-8 calcium fluorescence, 1536-well; Muscarinic acetylcholine receptor M1 (Homo sapiens), P11229; CHO-K1 hM1, ACh EC20; 0% = ACh EC20, 100% = maximal ACh; activation, % at 3 µM; 0.088% of 360,000 active; in the data active = activation above about 19%, passing the limit was not always enough
Large screens that a line does not name were inactive. This is a sample that favours compounds with a hit; in the whole collection about 2.3% have one here.

CCN(CC)C(=O)c1ccc2nc([C@H]3C[C@H](O)[C@@H](CO)O3)[nH]c2c1	none
COc1cc(/C=C2\S/C(=N/S(=O)(=O)c3ccccc3)NC2=O)c([N+](=O)[O-])cc1OC	CHO-K1 Ca antag 27
CN(C)c1cc[n+](CC(=O)Nc2ccc(Oc3ccccc3)cc2)cc1	CHRM1 antagonist 63.6
O=C1c2cc(S(=O)(=O)N(CCO)CCO)ccc2-c2ccc(S(=O)(=O)N(CCO)CCO)cc21	CHO-K1 Ca ag 16
Cc1cccc(C(=O)NC(=S)NNC(=O)c2ccccc2Cl)c1	M1 ag 91, CHO-K1 Ca ag 71
Cc1nc2ccc(NC(=S)NC3CC3)cc2nc1C	CHO-K1 Ca antag 27
CN(C)CCOc1ccccc1-c1ccccc1	CHRM1 antagonist 45
CN(C)CCOc1ccc2c(c1)Sc1ccccc1CC2=O	none
CCOC(=O)c1ccc(NC(=S)N2CCCC(C(=O)OCC)C2)cc1 (stereo not given)	CHRM1 antagonist 69, M1 ag 76
CSCCC(c1nnnn1C1CCCCC1)N1CCN(C/C=C/c2ccccc2)CC1 (stereo not given)	none
C/C(=N\NC(=O)COc1ccccc1[N+](=O)[O-])c1cccc(NC(=O)c2ccncc2)c1	none
O=C1CN(C(=O)c2cc3ccccc3oc2=O)C(c2ccccc2)c2cc(F)ccc2N1 (stereo not given)	none
CN(C)CC/C=C1\c2ccccc2Sc2cc(F)c(Cl)cc21	CHRM1 antagonist 100
COc1ccc(S(=O)(=O)N(C)c2ccc(C(=O)N3CCC(C(N)=O)CC3)cc2)cc1OC	CHO-K1 Ca antag 25
CC1C(=O)N(Cc2cn(Cc3ccco3)nn2)CCS(=O)(=O)N1Cc1ccc(-c2ccc(Cl)cc2)cc1 (stereo not given)	CHO-K1 Ca antag 28
O=C1CC(c2cccs2)CC(O)=C1C=NCCN1CCNCC1 (stereo not given)	CHRM1 antagonist 32.2, M1 ag 17.1
CN1CCN(c2ccc(C(F)(F)F)cc2NC(=O)Nc2ccccc2)CC1	CHO-K1 Ca ag 21
COCc1c(C(=O)OCC(=O)N2c3ccccc3NC(=O)C2(C)C)oc2ccccc12	CHO-K1 Ca antag 30
COc1ccc(Cl)cc1C(=O)NCC(c1ccco1)N1CCCC1 (stereo not given)	none
CNc1snc(C)c1C(=O)OCC(=O)c1ccc(OC)c(F)c1	CHRM1 antagonist 40
O=[N+]([O-])c1cccc(/C(=N/N=C/c2ccccc2Br)C23CN4CN(CN(C4)C2)C3)c1	CHRM1 antagonist 43
CCCn1c2ccc(C)cc2c2nnc(SCCN3CCCCC3)nc21	none
Cc1ccc(N2CC(C(=O)OCC(=O)Nc3cccc(Cl)c3C)CC2=O)cc1 (stereo not given)	none
NC(=O)c1ccccc1NC(=O)c1ccccc1Cl	none
N#Cc1nnn(-c2ccc(Cl)cc2)c1N	none
CC(C)CCNC(=S)Nc1ccc([N+](=O)[O-])cc1	CHO-K1 Ca antag 28.9
Cc1ccc(S(=O)(=O)N2CCC(C(=O)O)CC2)cc1C(=O)O	none
CN(C)c1ccc(P(=O)(OCc2ccccc2)C(O)c2ccccc2)cc1 (stereo not given)	none
Cc1ccc(CCNC(=O)C2CCN(S(=O)(=O)c3c(C)nn(C)c3C)CC2)cc1	none
O=c1c2ccccc2ncn1-c1ccc([N+](=O)[O-])cc1Cl	CHO-K1 Ca antag 24
O=C(CN1CCN(CC(=O)Nc2ccccc2Cl)CC1)Nc1ccc(F)c(F)c1	none
O=[N+]([O-])c1ccc(OCC(O)CN(C2CCCCC2)C2CCCCC2)cc1 (stereo not given)	none
CCOC(=O)c1sc(NC(=O)CSc2ncn[nH]2)c(C#N)c1C	CHO-K1 Ca ag 18
CC(C)(C)Nc1c([N+](=O)[O-])c(=O)sc2ccccc12	none
CCC(C)c1c(O)nc(SCC(=O)N2CCCCC2)[nH]c1=O (stereo not given)	none
COc1ccc(-c2coc3c(C(=O)Nc4cccnc4)cccc23)c(C)c1	none
CN(C(=O)CN1CCN(c2cnn(-c3ccccc3)c(=O)c2Cl)CC1)C1CCS(=O)(=O)C1 (stereo not given)	none
c1ccc(CN2CCCC3(CCCN(Cc4nc(CC5CC5)no4)C3)C2)cc1 (stereo not given)	none
CCC1=NN2C(=N)/C(=C/c3cc(C)n(Cc4ccccc4)c3C)C(=O)N=C2S1	M1 ag 20, CHO-K1 Ca ag 20
COc1ccc(-c2cc(=O)c3ccc(O)cc3o2)cc1	M1 PAM 24
CN1CCN(C(=O)N2c3ccccc3C=Cc3ccccc32)CC1	CHRM1 antagonist 94
Nc1cccnc1Oc1ccc(F)cc1	none
Cc1cc(C)n2nc(SCc3cccc(S(=O)(=O)N(C)C)c3)nc2n1	none
COc1ccc(S(=O)(=O)N2CCN(C(=O)N3CCOCC3)C2C)cc1 (stereo not given)	none
COc1ccc(NS(=O)(=O)c2cccc(C(=O)NCC(c3cccs3)N3CCOCC3)c2)cc1 (stereo not given)	none
Cc1cc(C)cc(NS(=O)(=O)c2c(C)[nH]c(=O)[nH]c2=O)c1	CHO-K1 Ca antag 27
Nc1c(C(=O)CSc2n[nH]c(-c3ccccc3)n2)c(=O)[nH]c(=O)n1C1CC1	M1 PAM 29
COc1ccc(NC(=S)N2CCN(C(c3ccccc3)c3ccccc3)CC2)c(OC)c1	CHRM1 antagonist 46
Cc1ccc(C(=O)NNC(=S)NC(=O)c2ccc(Cl)cc2)cc1	CHRM1 antagonist 45, M1 ag 98, CHO-K1 Ca ag 102
O=C(c1cn(-c2ccccc2)nc1-c1ccc(F)cc1)N1CCCCC1	CHO-K1 Ca ag 17
CC1C(=O)N(Cc2cn(CCC3OCCCO3)nn2)CCS(=O)(=O)N1Cc1ccc(-c2ccc(Cl)c(Cl)c2)cc1 (stereo not given)	CHRM1 antagonist 31
CCC(C)c1c(O)nc(SCC(=O)N2CCOCC2)[nH]c1=O (stereo not given)	M1 PAM 24.6
COCCCn1cnnc1SC(C)C(=O)Nc1ccc(S(=O)(=O)N2CCOCC2)cc1 (stereo not given)	none
COc1ccc(S(=O)(=O)N2CCCC2CNC(=O)C(=O)NC2CCCC2)cc1 (stereo not given)	none
O=C(COC(=O)c1cnccn1)Nc1ccc(Cl)cn1	CHO-K1 Ca antag 27
CCOC(=O)c1nnc(-c2cccs2)nc1NC(C)C	CHO-K1 Ca antag 25.4

Screening data deposited in PubChem BioAssay by The Scripps Research Institute Molecular Screening Center.
